Screens from PubChem.
In the library only some 0.9% were active in any assay of this set; here they are far more common.
CDC25B CDK2 inh = human CDC25B-CDK2/CyclinA binding inhibition. HTRF CDC25B-CDK2/CyclinA binding, anti-His/anti-Flag; stronger effect = higher value. hit rate 0.72% among 94,000. AID 1259370. z-score (concentration not given with the values); in the data active means z-score above about 3.2
TAR Tat displ = HIV-1 TAR-Tat binding disruption; AID 1259389; HIV-1 TAR RNA, Tat peptide displacement FRET; stronger effect = higher value; z-score (no concentration beside the values); hit rate 0.6% among 100,000; active means z-score of 3 or more in at least 2 runs
Numbers without * were called inactive; x = no result shown.

SMILES	CDC25B CDK2 inh	TAR Tat displ
CC1CCc2c(sc3nnn(CC(=O)N(C)Cc4ccccc4)c(=O)c23)C1 (stereo not given)	-1.9	-0.36
Cc1nc(N2CCN(c3ccccn3)CC2)c2c(C)c(C(=O)N3CC(C)CC(C)C3)sc2n1 (stereo not given)	-1.8	x
Cc1cc(C)nc(SCCS(=O)(=O)Cc2ccc(Cl)cc2)n1	-1.8	x
Cc1ccc2ncnc(Nc3ccc(C)c(C)c3)c2c1	-1.8	x
Nc1nonc1C(=O)N1CCN(C(=O)c2cccc(F)c2)CC1	-0.29	1.2
COc1cccc2c1Oc1[nH]c(-c3ccc(C(=O)O)cc3)nc(=S)c1C2	2.7	33*
O=c1[nH]c(SCc2nc3ccccc3[nH]2)nc2ccccc12	0.68	x
CC(=O)Nc1nc(C)c(-c2csc(Nc3ccc(Cl)cc3)n2)s1	-0.18	-0.3
CC(C)Cc1cc(C(=O)NCc2nnc(C(=O)Nc3ccc4c(c3)OCO4)s2)no1	x	-1.3
COc1ccc(-c2nc(SCc3cc(=O)c4cccc(Cl)c4[nH]3)n[nH]2)cc1	x	6.8*
C#CC[n+]1cccc2cc(O)ccc21	5.2*	x
COc1ccc(N2CSC3=C(C#N)C(c4ccc(SC)cc4)CC(=O)N3C2)cc1 (stereo not given)	2.8	-0.8
Cc1nnc2c(Nc3ccc(N(C)C)cc3)nc3ccccc3n12	0.17	0.85
CCS(=O)(=O)N1CCC2(CC1)OC(=O)C(C)=C2C(=O)N1CCc2ccccc2C1	x	0.17
Cc1ccc2nc(COc3ccc(NC(=O)C(C)Oc4ccccc4)cc3)cc(=O)n2c1 (stereo not given)	x	-0.22
CCSc1nn2c(=O)cc(COc3cc(C)ccc3C)nc2s1	1.1	7.7*
CCCC1=NN(c2ccc(Cl)cc2)C(=O)C1	6.2*	0.59
Cc1oc(-c2cccs2)nc1Cn1c(=O)cc(C)c2c(C)nn(-c3cccc(F)c3)c21	x	-0.63
CN1C(=O)C(C)(C)c2cc(S(=O)(=O)N3CCOCC3)ccc21	x	1.5
Cc1ccc(-c2noc(-c3nnn(-c4cccc(C)c4C)c3N)n2)cc1	x	-2
Nc1ccc(-c2nc3cc(N)c(Cl)cc3[nH]2)cc1	-6.2	5.5*
CN1CCN(C(=O)COc2ccc(Cl)cc2)c2cccnc21	x	0.72
CC(C)OC(=O)Cn1c2ccc(Cl)cc2c2nc3ccccc3nc21	-1.4	2.6
Cc1c(C(=O)O)sc2ncnc(NCc3ccco3)c12	x	1.6
Cc1onc(-c2ccccc2)c1NC(=O)Nc1ccc(C2=NC(C)(C)CO2)cc1	5.6*	x
SMILES	CDC25B CDK2 inh	TAR Tat displ
Cc1cccc(Nc2nn3c(=O)c4cc5c(cc4nc3s2)OCO5)c1	x	13*
COc1ccc(/C=C/C(=O)CC(=O)/C=C/c2cccc(O)c2OC)cc1O	x	16*
CCOC(=O)c1nc2c3c4c(sc3ncn2n1)COC(C)(C)C4	-0.72	1.3
Oc1ccccc1C1=NN2C(C1)c1cc(Br)ccc1OC2c1ccsc1 (stereo not given)	-0.48	-6.2
O=C1c2cccnc2C(Nc2ccccc2)N1c1ccccc1 (stereo not given)	x	2
O=C(Nc1ccc2oc(-c3cccc(F)c3)nc2c1)c1ccc([N+](=O)[O-])o1	2.5	22*
CCCN1C(SCC(=O)NCc2cccs2)=NS(=O)(=O)c2ccccc21	x	0.03
O=C(Nc1cccc(Cl)c1)Nc1nnc(C(c2ccccc2)c2ccccc2)s1	-3.2	x
CCn1c(SCC(=O)Nc2nc3ccccc3s2)nnc1-c1cc2ccccc2o1	x	1.9
Cc1nn(C)cc1-c1noc(C)c1C(=O)O	x	1.8
Cc1c(C(=O)Cn2ccnc2)sc2ccc(Cl)cc12	14*	x
Cc1nc2sccn2c1C(=O)NN	15*	x
COc1ccc(OC)c(C2/C(=C(/O)c3ccc(C)cc3)C(=O)C(=O)N2c2cccnc2)c1 (stereo not given)	6*	0.4
CCOC(=O)N1CCC(N=C2NS(=O)(=O)C(c3ccc(C)cc3)=C2C)CC1	-0.35	0.07
CCn1c(=O)c2sccc2n2c(CCCC(=O)NC3CC3)nnc12	x	0.1
c1cnc2sc(N3CCC4(CC3)OCCO4)nc2c1	-2.2	x
COc1ccc(C2CC(c3c(O)n(C)c(=O)n(C)c3=O)=Nc3ccccc3S2)cc1OC (stereo not given)	20*	2.3
CCN1CCN(c2cc(Nc3ccc4c(c3)OCO4)c3c4c(onc24)-c2ccccc2C3=O)CC1	1.2	1.1
O=C(CCN1C(=O)/C(=C/c2ccc3c(c2)OCO3)SC1=S)Nc1nc(-c2ccccc2)cs1	-39	x
CCOC(=O)CSc1nnc(-c2ccccc2)c(=O)[nH]1	2.1	-0.43
COc1ccc(CNC(=O)Nc2c[nH]c3cc(OC)ccc3c2=O)cc1	-1.2	0.2
CCCCC(=O)Nc1ccc2nc(SCc3cc(=O)n4nc(C)sc4n3)sc2c1	x	0.36
O=C(CN1C(=O)c2cccnc2Sc2ccccc21)Nc1ccc2c(c1)OCCO2	x	0.53
CCOC(=O)c1ccc(N2CSC3=C(C#N)C(c4cccs4)CC(=O)N3C2)cc1 (stereo not given)	7.1*	-3.1
CC(C)CNC(=O)Nc1ccc2nc(NS(=O)(=O)c3ccccc3)sc2c1	x	0.08
SMILES	CDC25B CDK2 inh	TAR Tat displ
CCOc1cc(C2C3=C(CCCC3=O)NC3=C2C(=O)CCC3)cc(Cl)c1O	16*	0.23
Cc1c(C(=O)O)sc2ncnc(NC(C)C)c12	x	0.33
O=C(c1ccc(CSc2nc3ccncc3n2Cc2ccccc2F)cc1)N1CCCC1	-1	1.8
O=C(CSc1ncnc2c1sc1cccc(F)c12)N1CCN(c2ncccn2)CC1	x	-0.87
CCC(C(=O)NCc1cccs1)n1nc(C)c2sc3ccccc3c2c1=O (stereo not given)	-2.7	4*
Brc1ccc(C2Nc3cccc4cccc(c34)N2)cc1	-0.51	-0.41
O=c1[nH]c2ccc(NCC#Cc3ccccc3)cc2[nH]1	0.12	0.85
Cc1c(Cl)cccc1NS(=O)(=O)c1cn(C)c(C)n1	x	0.46
COc1cccc(C2Nc3cccc4cccc(c34)N2)c1O	0.43	22*
Cc1nonc1NC(=O)Nc1ccncc1	9.2*	-0.99
COC(=O)c1[nH]c2sc3c(c2c1-n1cccc1)CCCC3	13*	1.6
CCCCNc1cc(N2CCN(CCO)CC2)c2noc3c2c1C(=O)c1ccccc1-3	0.83	7.7*
O=S1(=O)C[C@H](NCc2ccccc2)[C@@H](S(=O)(=O)c2ccccc2)C1	-1.4	-1.2
Cc1ccc2c(c1)C1C=CCC1C(C(=O)O)N2 (stereo not given)	-1.1	5.2
Cc1c(C(=O)O)sc2ncnc(NCc3cccs3)c12	x	9.8*
COc1cccc(C2CC(=O)N3CN(Cc4ccccc4)CSC3=C2C#N)c1OC (stereo not given)	5.5*	-0.36
c1ccc(-n2cnc3cc(NCc4ccco4)ccc32)cc1	3.3	-0.51
COc1cc(OC)c(NC(=O)C(C)Sc2nnc(-c3ccoc3C)o2)cc1Cl (stereo not given)	-0.34	1.7
